Compound activity: PubChem, National Center for Advancing Translational Sciences (NCATS)
The list is not random: actives were taken first. Their share in the collection is about 19%.
TDP1 cell CPT: DT40-hTDP1 cell growth loss with CPT; chicken DT40 Tdp1-/-;hTDP1 cells + 20 nM CPT, ATP luminescence, 48 h; 12% of 420,000 active; Potency, µM (top dose mostly 46.2 µM), inactives show at the highest dose activity change, negative = growth inhibition, actives largely listed as inhibitors; AID 686979; also: potency is read from the fitted curve at half-maximal effect; % is scaled to controls: 0 for no effect and ±100 for the full control effect; nearly all actives have a fitted effect of over 55% in size
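Chicken DT40 Tdp1-/- cells stably complemented with human TDP1 were seeded at 400 cells/well in medium containing 20 nM camptothecin, exposed to pin-transferred compounds, and grown at 37 °C for at least 48 hr. Viability was read as ATP luminescence.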
TDP1 inh: TDP1 (human) enzyme inhibition. recombinant TDP1, AlphaScreen DNA substrate cleavage. Potency, µM (series often up to 130 µM), for the others: at the highest dose activity change, negative = inhibition, usual class: inhibitors. 0.28% of 350,000 active. AID 485290; also: potency is read from the fitted curve at half-maximal effect; % is scaled to controls: 0 for no effect and ±100 for the full control effect; nearly all actives have a fitted effect of over 40% in size
Target sequence (Q9NUW8 whole entry, looked up): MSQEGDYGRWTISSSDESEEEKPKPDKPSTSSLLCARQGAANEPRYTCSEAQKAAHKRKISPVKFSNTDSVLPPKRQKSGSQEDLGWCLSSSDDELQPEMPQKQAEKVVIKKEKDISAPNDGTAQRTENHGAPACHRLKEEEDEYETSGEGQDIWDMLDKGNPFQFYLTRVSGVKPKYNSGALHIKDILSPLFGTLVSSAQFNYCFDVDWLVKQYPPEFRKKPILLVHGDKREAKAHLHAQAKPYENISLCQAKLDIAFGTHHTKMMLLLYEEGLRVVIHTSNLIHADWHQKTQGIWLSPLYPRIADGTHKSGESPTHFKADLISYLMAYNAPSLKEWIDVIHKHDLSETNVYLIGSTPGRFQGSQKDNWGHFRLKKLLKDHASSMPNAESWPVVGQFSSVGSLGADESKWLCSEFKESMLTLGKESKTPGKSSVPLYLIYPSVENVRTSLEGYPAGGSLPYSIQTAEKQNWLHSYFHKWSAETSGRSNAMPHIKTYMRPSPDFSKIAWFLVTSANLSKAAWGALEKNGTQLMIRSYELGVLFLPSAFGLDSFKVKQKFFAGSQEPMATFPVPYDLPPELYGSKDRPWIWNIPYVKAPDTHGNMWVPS
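Recombinant human Tdp1 (E. coli-expressed, 1 nM final) preincubated with compounds 15 min at room temperature, then 5'-biotin/3'-phosphotyrosine-FITC DNA substrate (15 nM final) added for 5 min. AlphaScreen beads (10 ug/ml final) added 10 min; cleavage lowers signal.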
TGFb inhibitor: inhibitors of TGF-b signaling; Potency, µM (top dose mostly 46.1 µM), without a hit: at the highest dose activity, negative = inhibition, most hits filed as inhibitors; HepG2 CAGA-GFP TGF-b/SMAD3 reporter, GFP fluorescence, 18 h; TGF-beta stimulated, 500 pg/mL final; 1.2% of 410,000 active; AID 588855; also: potency is read from the fitted curve at half-maximal effect; % is scaled to controls: 0 for no effect and ±100 for the full control effect; nearly all actives have a fitted effect of over 65% in size
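Read-out: total well GFP (ex488/em500-530) summed from mean per-cell fluorescence. Cells: HEPG2 CAGA-GFP, 1% FBS DMEM, 18 h at 37 degrees C with 500 pg/mL final TGF-beta. Unstimulated wells served as the full-inhibition control; stimulated DMSO wells = 0%.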
IL1B secr inh: inflammasome signaling inhibition, IL-1 beta readout; THP-1 LPS/ATP IL-1B secretion, AlphaLISA, 16 h; hits give low values; 4.7% of 360,000 active; activity change, % at 57.5 µM; in the data active = activity change below about -50%; inconclusive = mostly about -30% to -49%; also: % is scaled to controls: 0 for no effect and ±100 for the full control effect
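THP-1 cells pretreated 1 hr with compounds (up to 57.5 uM final), then stimulated with LPS (250 ng/mL final) plus ATP (1.25 mM final); secreted IL-1B measured by AlphaLISA after 16 hr, decreased signal indicating inhibition.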
HepG2 viability: kills HepG2 cells in TGF-b inhibitor counter-screen. HepG2 CAGA-GFP viability, ATP luminescence, 18 h. Potency, µM (series often up to 46.1 µM), for the others: at the highest dose activity change, negative = cytotoxicity, most hits filed as cytotoxic. 0.76% of 410,000 active; also: potency is read from the fitted curve at half-maximal effect
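CellTiter-Glo luminescence gave cytotoxicity after 18 hours at 37 degrees C. The cells were HepG2 CAGA-GFP in 1% FBS DMEM, stimulated with 500 pg/mL TGF-beta after compound addition. %Activity was normalised to no-cell wells (complete cell-killing) and DMSO (no toxicity), and curves were fitted and classified.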
DT40 TDP1 no CPT: qHTS for Inhibitors of human tyrosyl-DNA phosphodiesterase 1 (TDP1): qHTS in cells in absence of CPT | DT40 Tdp1-/- hTDP1 cells, no CPT, ATP luminescence, 48 h | Potency, µM (top dose mostly 46.2 µM), inactives show top-dose activity change, negative = growth inhibition, hits mostly inhibitors | 15% of 420,000 active; also: potency is read from the fitted curve at half-maximal effect; % is scaled to controls: 0 for no effect and ±100 for the full control effect; nearly all actives have a fitted effect of over 55% in size
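Luminescent ATP content (CellTiter-Glo) served as the growth readout. Knockout chicken DT40 cells expressing human TDP1 were exposed to compounds without camptothecin for a minimum 48 hr at 37 °C.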
Active calls of the source: *; ? = inconclusive; . = no result given; ! = not confirmed by another sample; [ ] = remark or other dose. Unless noted, calls follow the shape of the dose curve; as a rule, active = well fitted curve in the direction sought with a large enough effect; inconclusive = small, poorly fitted or top-dose-only effect, or another doubt; inactive = no such curve, though single readings can be large; an effect the other way counts as inactive or inconclusive.

SMILES	TDP1 cell CPT	TDP1 inh	TGFb inhibitor	IL1B secr inh	HepG2 viability	DT40 TDP1 no CPT
COC(=O)C1=C(c2ccc(S(C)(=O)=O)cc2)C[C@@H]2CC[C@H]1N2C(=O)N1CCCCC1	-27%	.	10%	-4	15%	-18%
C[N+]1([O-])[C@@H]2CC(OC(=O)[C@@H](CO)c3ccccc3)C[C@@H]1[C@H]1O[C@H]12 (stereo partly drawn)	.	0%	.	.	.	.
CNS(=O)(=O)c1cc(NC(=O)c2cccc3cccnc23)ccc1C	23µM*	7%	-4%	?	-8%	21µM*
Cc1ccccc1Cn1cnc2c(oc3ccccc32)c1=O	?	0%	12%	-18	0%	?
CC(C)(C)c1csc(NC(=O)Nc2ccccc2)n1	-25%	5%	?	-94*	-46%	?
CN(Cc1c[nH]c2ccccc12)C1CCCCC1	0.41µM*	5%	-27%	-10	-17%	1.2µM*
Cc1cc(C)cc(OCC(=O)Nc2ccc(-c3nc4ccccc4s3)cc2)c1	10µM*	-7%	-7%	.	-20%	9.2µM*
CSCCC(c1nnnn1-c1ccc2c(c1)OCCO2)N1CCC2(CC1)C(=O)NCN2c1ccccc1 (stereo not drawn)	?	.	?	0	-33%	?
CC(C)(COCC1CO1)COCC1CO1 (stereo not drawn)	.	15%	.	.	.	.
COC(=O)C1=C(c2ccccc2OCc2ccccc2)C[C@@H]2CC[C@H]1N2C(=O)NCc1ccc(N(C)C)cc1	?	7%	?	?	10%	?
CN(C)CCn1cnc2ccccc21	5%	1%	6%	17	8%	25%
CN1[C@@H]2CC[C@H]1CC(OC(c1ccc(F)cc1)c1ccc(F)cc1)C2 (stereo partly drawn)	6.7µM*	6%	.	.	.	9.4µM*
C[C@@H]1CN([C@H](C)CO)S(=O)(=O)c2ccc(C#Cc3cccc(F)c3)cc2O[C@@H]1CN(C)C(=O)CN1CCOCC1	?	.	?	?	-41%	18µM*
C=C(C)[C@]12C[C@@H](C)[C@@]34O[C@](Cc5ccccc5)(O[C@@H]1[C@@H]3C=C(COC(=O)Cc1ccc(O)c(OC)c1)C[C@]1(O)C(=O)C(C)=C[C@@H]41)O2	.	12%	.	.	.	.
O=C1NC(=O)N(c2ccc3c(c2)OCO3)C(=O)/C1=C/c1ccc(N2CCCCC2)o1	15%	1%	47%	-9	0%	-29%
CCCCn1nnnc1C(CCc1ccccc1)N1CCC(n2c(=O)[nH]c3ccccc32)CC1 (stereo not drawn)	12µM*	.	?	-56*	1%	12µM*
O=C(O)c1ccccc1-c1c2cc(Br)c(=O)cc-2oc2[c]([Hg])c(O)c(Br)cc12	1.5µM*	25%	.	.	.	0.58µM*
COC(=O)C1=C(c2cc3ccccc3o2)C[C@@H]2CC[C@H]1N2C(=O)N1CCCCC1	4.6µM*	.	?	31	-33%	2.3µM*
CCOC(=O)Nc1ccc(NCc2ccc(F)cc2)nc1N	?	17%[56.1 µM]	85%	-15	-10%	16µM*!
CCOC(=O)c1c(-n2c(C)cc(/C=C3/C(=O)NC(=O)N(CC)C3=O)c2C)sc2c1CCCC2	16µM*	.	-25%	6	-17%	?
CCN(CCCNS(=O)(=O)c1ccc2c(c1)oc(=O)n2C)c1cccc(C)c1	?	4%	-23%	-12	-23%	?
O=C1NC(=O)N(c2ccccc2)C(=O)/C1=C\c1ccccc1[N+](=O)[O-]	23µM*	.	3%	15	-9%	-24%
Cc1ccc2c(c1)[C@]13CCCC[C@@H]1[C@H](C2)N(C)CC3	-4%	.	.	.	.	-20%
COc1ccc(CN2CCNCC2)cc1	-15%	.	1%	37	2%	?
CCN1CCC(O)(c2ccccc2)C(C(=O)c2ccccc2)C1 (stereo not drawn)	2.6µM*	.	?	-15	-61%	4.1µM*
